In the supplement of paper PMC7184167:
Where a name gives a salt, the structure may show the parent alone.

The molecules below were run on replication-induced senescent mouse newborn dermal fibroblasts (NBF) (assay: relative cell viability of senescent cells (fraction); higher = less killing of senescent cells). Conditions: 1 µM; 3 days.
Description: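 Replication-induced senescent newborn mouse skin fibroblasts (NBFs) in 24-well plates were treated with a Selleck FDA-approved drug library at 1 µM for 3 days.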
Work on `CN1c2ccccc2C(NCCCCCCC(=O)O)c2ccc(Cl)cc2S1(=O)=O` (stereo not drawn) [Tianeptine sodium] yielded a relative cell viability of 0.946.
For `CN(C)[C@@H]1C(=O)C(C(N)=O)=C(O)[C@@]2(O)C(=O)C3=C(O)c4c(O)cccc4[C@@](C)(O)[C@H]3[C@H](O)[C@@H]12` [Oxytetracycline (Terramycin)], the relative cell viability was 1.01.
`CN(C)C(=O)Oc1ccc[n+](C)c1` [Pyridostigmine Bromide] was tested, and the relative cell viability was 1.19.
`CC(O)(CS(=O)(=O)c1ccc(F)cc1)C(=O)Nc1ccc(C#N)c(C(F)(F)F)c1` (stereo not drawn) [Bicalutamide] gave a relative cell viability of 0.913.
`CN1[C@@H]2C[C@@H](OC(=O)[C@H](CO)c3ccccc3)C[C@H]1[C@@H]1O[C@@H]12` [Scopolamine HBr] gave a relative cell viability of 1.03.
In the case of `Cn1c(CCCC(=O)O)nc2cc(N(CCCl)CCCl)ccc21` [Bendamustine HCl], the relative cell viability is reported as 0.999.
`C=C1C[C@@H]2[C@H](CC[C@]3(C)C(=O)CC[C@@H]23)[C@@]2(C)C=CC(=O)C=C12` [Exemestane] gave a relative cell viability of 1.08.
In the case of `C[C@]12Cc3c[nH]nc3C[C@@H]1CC[C@@H]1[C@@H]2CC[C@@]2(C)[C@H]1CC[C@]2(C)O` [Stanozolol], the relative cell viability is reported as 0.136.
In the case of `COc1cc2c(cc1OC)C1CC(=O)C(CC(C)C)CN1CC2` (stereo not drawn) [Tetrabenazine (Xenazine)], the relative cell viability is reported as 1.04.
Work on `CCC1(c2ccc(N)cc2)CCC(=O)NC1=O` (stereo not drawn) [Aminoglutethimide] yielded a relative cell viability of 0.889.
With `C[C@]12CC[C@H]3[C@@H](CC[C@@]45O[C@@H]4C(O)=C(C#N)C[C@]35C)[C@@H]1CC[C@@H]2O` [Trilostane] the relative cell viability was 0.778.
`Cn1cc(C2=C(c3cn(C4CCN(Cc5ccccn5)CC4)c4ccccc34)C(=O)NC2=O)c2ccccc21` showed a relative cell viability of 0.523.
With `COc1ccc(C(CN(C)C)C2(O)CCCCC2)cc1` (stereo not drawn) [Venlafaxine HCl] the relative cell viability was 1.03.
